ClpP mod = qHTS Assay for Activators of ClpP. ATP-dependent Clp protease proteolytic subunit (Bacillus subtilis (strain 168)), P80244. 340,000 compounds, 1.9% hits. AID 651965, 2013. Potency, µM (titrated, usually from 57.5 µM), inactives show at the top dose activity change, negative = active. purified B. subtilis ClpP, FRET peptide cleavage, 20 min; active means well fitted falling curve with a large enough effect; inconclusive means small, poorly fitted or top-dose-only effect; inactive means no such curve, though single readings can be large or run the other way; further: the source files actives as falling curves though it sought activators and does not explain the sign; nearly all actives have a fitted effect of over 65% in size
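Buffer: 100 mM Tris/HCl pH8, 100 mM KCl, 0.05% low protease BSA, 2.5% glycerol, 0.01% Tween-20. ClpP 10 microg/mL final; 20 min RT; delta FRET normalized to ADEP and DMSO controls.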
TDP1 cell noCPT = qHTS for Inhibitors of human tyrosyl-DNA phosphodiesterase 1 (TDP1): qHTS in cells in absence of CPT; Potency, µM (top dose mostly 46.2 µM), for inactives: at the top dose activity change, negative = growth inhibition, most hits filed as inhibitors; AID 686978, 2013; 420,000 compounds, 15% hits; DT40 Tdp1-/- hTDP1 cells, no CPT, ATP luminescence, 48 h; further: on the % scale 0 is the no-effect control and ±100 the full control effect; nearly all actives have a fitted effect of over 55% in size
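A cellular qHTS used chicken DT40 cells lacking endogenous Tdp1 but carrying stably transfected human TDP1. Compounds were applied without camptothecin, and cell growth kinetics were judged by ATP-dependent luminescence after ≥48 hr.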
TDP1 cell CPT = growth inhibition of DT40 Tdp1-/-;hTDP1 cells with camptothecin (screen for TDP1 inhibitors) | Potency, µM (series often up to 46.2 µM), for inactives: top-dose activity change, negative = growth inhibition, usual class: inhibitors | chicken DT40 Tdp1-/-;hTDP1 cells + 20 nM CPT, ATP luminescence, 48 h | AID 686979 | 420,000 compounds, 12% hits; further: on the % scale 0 is the no-effect control and ±100 the full control effect; nearly all actives have a fitted effect of over 55% in size
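Chicken DT40 Tdp1-/- cells stably complemented with human TDP1 were seeded at 400 cells/well in medium containing 20 nM camptothecin, exposed to pin-transferred compounds, and grown at 37 °C for at least 48 hr. Viability was read as ATP luminescence.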
TDP1 inh = TDP1 (human) enzyme inhibition; Q9NUW8; recombinant TDP1, AlphaScreen DNA substrate cleavage; Potency, µM (doses to about 130 µM), without a hit: at the top dose activity change, negative = inhibition, most hits filed as inhibitors; 350,000 compounds, 0.28% hits; AID 485290; further: on the % scale 0 is the no-effect control and ±100 the full control effect; nearly all actives have a fitted effect of over 40% in size
Target sequence (Q9NUW8 whole entry, looked up): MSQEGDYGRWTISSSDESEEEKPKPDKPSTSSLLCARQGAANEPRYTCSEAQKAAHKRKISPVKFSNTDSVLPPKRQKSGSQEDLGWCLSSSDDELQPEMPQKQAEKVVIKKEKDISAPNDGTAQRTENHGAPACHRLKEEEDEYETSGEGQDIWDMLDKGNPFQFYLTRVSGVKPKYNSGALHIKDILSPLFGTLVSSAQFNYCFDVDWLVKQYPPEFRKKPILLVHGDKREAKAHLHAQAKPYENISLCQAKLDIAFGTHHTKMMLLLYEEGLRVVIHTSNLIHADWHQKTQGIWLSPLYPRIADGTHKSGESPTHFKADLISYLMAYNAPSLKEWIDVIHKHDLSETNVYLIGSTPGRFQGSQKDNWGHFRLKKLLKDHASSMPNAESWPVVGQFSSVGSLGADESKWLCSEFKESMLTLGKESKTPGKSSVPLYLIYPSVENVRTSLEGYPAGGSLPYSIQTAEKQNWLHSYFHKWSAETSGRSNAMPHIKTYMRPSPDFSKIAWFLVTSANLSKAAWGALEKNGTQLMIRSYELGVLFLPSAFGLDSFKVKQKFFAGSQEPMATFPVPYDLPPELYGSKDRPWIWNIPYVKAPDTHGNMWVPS
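Recombinant human Tdp1 (E. coli-expressed, 1 nM final) preincubated with compounds 15 min at room temperature, then 5'-biotin/3'-phosphotyrosine-FITC DNA substrate (15 nM final) added for 5 min. AlphaScreen beads (10 ug/ml final) added 10 min; cleavage lowers signal.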
Numbers without * were called inactive; ? = inconclusive; nt = no result given; [ ] = dose if it differs, or a comment. Most compounds without a hit are left out; they make up all but 17% or so of the library. Unless noted, the call rests on the fitted dose curve; in most records, active means well fitted curve in the direction sought with a large enough effect; inconclusive means small, poorly fitted or top-dose-only effect, or another doubt; inactive means no such curve, though single readings can be large; an effect the other way counts as inactive or inconclusive. Potency means the concentration at half of the fitted maximal effect.

SMILES	ClpP mod	TDP1 cell noCPT	TDP1 cell CPT	TDP1 inh
CC(=O)N1CCCc2cc(S(=O)(=O)N3CCN(c4cccc(C(F)(F)F)c4)CC3)ccc21	0.7%	?	?	6.6%
CN1c2ccccc2C(C)(C)C12C=Nc1c(cc(N3CCOCC3)c3ccccc13)O2 (centres undefined)	28.2µM*	?	?	2.0%
COc1ccc(Cl)cc1Nc1ccc2cc(S(=O)(=O)N3CCCCC3)ccc2n1	2.0%	?	?	-2.6%
CCOC(=O)c1[nH]c2cc(OC)c(OC)cc2c1NC(=O)C(C)N1CCN(Cc2ccccc2)CC1 (centres undefined)	31.6µM*	18.4µM*	?	0.0%
COC(=O)c1cc(NC(=O)Cn2ncc3c2-c2ccccc2OC3)cc(C(=O)OC)c1	0.6%	-26.1%	-25.4%	1.0%
Clc1cccc(COn2c(-c3ccc(Cl)cc3Cl)nc3ncccc32)c1	-29.8%	20.6µM*	?	3.0%
Cc1cc(C)c2c(N=NN3CCOCC3)[nH]nc2n1	-5.8%	-14.9%	-2.9%	5.4%
C/C(=N\NC(N)=O)c1cccc(Cl)c1	0.5%	-21.0%	?	-2.3%
Nc1ccc2oc(C3CCCCC3)nc2c1	-5.2%	3.1%	-11.9%	-6.0%
COc1ccc(CNC(=O)CN(C(=O)CCC(=O)Nc2nccs2)c2cccc(C)c2)cc1	nt	?	?	8.2%
CCN(CC)S(=O)(=O)c1ccc2c(c1)N(CC(=O)Nc1cccnc1Cl)C(=O)CO2	-0.2%	-10.6%	2.4%	-5.3%
CC(=O)c1ccc(OC2C(O)COC2/C=C/c2ccc(Cl)cc2)cc1 (centres undefined)	nt	nt	nt	9.0%[21 µM]
CCCCCCCCCCCCCC(=O)Nc1ccc(/C=C/c2ccnc3ccccc23)cc1	-3.5%	17.8µM*	11.2µM*	nt
Cn1c(Oc2ccccc2)nc2c1c(=O)n(Cc1ccc(Cl)cc1Cl)c(=O)n2C	1.6%	16.4µM*	14.6µM*	2.9%[2.28 µM]
Cc1ccc(S(=O)(=O)c2nc(S(C)(=O)=O)sc2N2CCCCCC2)cc1	-3.2%	-1.5%	-24.5%	3.2%
c1ccc(Nc2ncnc3sc4c(c23)CCC4)cc1	-6.5%	-26.6%	?	1.0%
CC(C)Cn1c(/C=N/Nc2nc3ccccc3[nH]2)nc2ccccc21	-7.5%	3.26µM*	3.66µM*	11.0%
CCN(CC)C(=O)c1sc2c(c1C)c(=O)n(Cc1ccccc1)c(=O)n2CC(=O)Nc1ccc(OC)cc1	0.9%	-18.7%	?	11.6%
CC(C)(C)c1ccc(C(=O)N2CCC2(C)C(=O)NCc2ccc3c(c2)OCO3)cc1 (centres undefined)	-0.7%	9.2µM*	11.6µM*	nt
CCc1nc(C)cn1S(=O)(=O)c1ccc(Cl)c(Cl)c1Cl	-1.7%	20.6µM*	18.4µM*	-2.6%
CCc1ccc(NCc2cccn2-c2nnc(N3CCCCCC3)s2)cc1	-0.1%	16.4µM*	20.6µM*	4.9%
CN(C)S(=O)(=O)c1cccc(-c2cn3cc(Cl)ccc3n2)c1	28.2µM*	-20.5%	-17.3%	1.4%
CCc1ccc2oc(-c3ccc(C)c(NC(=O)c4ccc(C#N)cc4F)c3)nc2c1	-17.3%	nt	nt	7.1%
CN(C)c1ccc(C2C3=C(CCCC3=O)OC3=C2C(=O)CCC3)cc1	-0.9%	-1.6%	-15.4%	7.4%
COc1ccc(S(=O)(=O)N2CCN(C(=O)Nc3ccccc3OC)CC2)cc1	-1.2%	4.9%	-17.8%	0.9%
COc1cccc(-c2csc(N3CCN(C(=S)NCC(C)C)CC3)n2)c1	nt	?	18.4µM*	nt
O=C(CSc1nc(=O)[nH]c2c1CCC2)NCc1ccc(Cl)cc1	-6.8%	-7.4%	7.3%	2.6%
CC(=O)Nc1nc2nc(-c3ccccc3)cc(-c3ccccc3)n2n1	82.7%	?	?	9.8%

Compound activity from PubChem BioAssay.
